Drawing on PubChem BioAssay (Tox21), this text covers Potency for 7 compounds.

Inconclusive results are not listed. Active and inactive are the calls of the source. Unless noted, calls come from the whole dose curve; as a rule, active = well fitted curve in the direction sought with a large enough effect in the repeat runs; inconclusive = weak or mixed curves; inactive = no such curve, though single readings can be large; an effect the other way counts as inactive or inconclusive.

Experiment [1] in a line: qHTS assay for small molecules that induce genotoxicity in human embryonic kidney cells expressing luciferase-tagged ATAD5 (AID 651632). Note: nearly all actives have a fitted effect of over 15% in size. The method in brief: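 Cells were seeded at 2,000 per well, dosed with compound, and incubated 16 hr at 37C in 5% CO2. Luciferase activity was then quantified after a 30 min room-temperature incubation with Amplite.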
(Quantitative high-throughput screening tests each substance at several concentrations.)

Experiment [2] in a line: qHTS assay for small molecule agonists of the p53 signaling pathway - cell viability (AID 651633; calls by dose curve; note: nearly all actives have a fitted effect of over 30% in size; note: potency is the fitted concentration of half-maximal effect). In short, it runs like this: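 Viability counter-read: CellTiter-Glo luminescence (30 min, room temperature) in the same p53RE-bla plates. These plates had been exposed to compounds for 16 h at 37 C.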
Experiment [3] can be described thus: qHTS assay for small molecules that induce genotoxicity in human embryonic kidney cells expressing luciferase-tagged ATAD5 - cell viability (AID 651634; calls by dose curve; note: nearly all actives have a fitted effect of over 25% in size; note: potency is the fitted concentration of half-maximal effect). The method in brief: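 Cells (HEK293T, luciferase-tagged ATAD5) are seeded at 2,000 per well, dosed with compound or DMSO vehicle, and incubated 15.5 hr at 37C and 5% CO2. CellTiter-Fluor is added for 30 min before fluorescence is measured.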

Experiment [4] can be described thus: qHTS assay for small molecule disruptors of the mitochondrial membrane potential - cell viability (AID 720634; calls by dose curve;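 note: human HepG2 liver cancer cells; nearly all actives have a fitted effect of over 20% in size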). The method in brief:
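Cytotoxicity was measured by ATP quantitation in HepG2 wells that had first been treated with compound for 1 hr and stained with m-MPI dye; CellTiter-Glo incubation was 30 min at room temperature.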

Experiment [5] can be described thus: qHTS assay for small molecule disruptors of the mitochondrial membrane potential (AID 720635). Note: potency is the fitted concentration of half-maximal effect. In short, it runs like this:
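Mitochondrial membrane potential tracked with Mito-MPS dye, red aggregates (ex 540/em 590 nm) against green monomers (ex 490/em 535 nm). Compound treatment 1 hr at 37C, dye 30 min in HepG2.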

Experiment [6] can be described thus: qHTS assay to test for compound auto fluorescence at 590 nm (red) in HepG2 cells (AID 720674). In short, it runs like this: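 We screened compounds on adherent HepG2 cells, incubating them for an hour at 37 C in 5% CO2 before reading emission at 590 nm under 540 nm excitation; values reflect equivalence to Rose Bengal sodium fluorescence.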
Experiment [7] is described as follows: qHTS assay to test for compound auto fluorescence at 535 nm (green) in HepG2 cells (AID 720675).
Experiment [8] is described as follows: qHTS assay to test for compound auto fluorescence at 460 nm (blue) in HEK293 cells (AID 720678). In short, it runs like this:
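HEK293 cells (2,000 per well, medium with 10% dialyzed FBS) attached for 4-5 hr at 37C, then received compound and stood overnight at 37C, 5% CO2. Blue fluorescence was read at Ex/Em 405/460 nm and expressed relative to triamterene.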

Experiment [9] can be described thus: qHTS assay to test for compound auto fluorescence at 590 nm (red) in HEK293 cells (AID 720679). In short, it runs like this: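 HEK293 cells (2,000/well, medium with 10% dialyzed FBS) attached for 4-5 hr at 37C, received 23 nL compound and were incubated overnight at 37C, 5% CO2. Red fluorescence was then read at 540/590nm Ex/Em, referenced to Rose Bengal sodium.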

A short description of experiment [10]: qHTS assay to test for compound auto fluorescence at 535 nm (green) in HEK293 cells (AID 720680).
Experiment [11] in a line: qHTS assay to test for compound auto fluorescence at 460 nm (blue) in HEK293 cell free culture (AID 720681). In short, it runs like this: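 Blue fluorescence (Ex 405/Em 460 nm, triamterene-equivalent) was read immediately after pin transfer of compound or DMSO into medium (DMEM, 10% FBS) without cells.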
The nature of experiment [12]: qHTS assay to test for compound auto fluorescence at 535 nm (green) in HEK293 cell free culture (AID 720682). The method in brief:
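No cells present: wells hold DMEM supplemented with 10% FBS, into which compound or vehicle is pinned. Green emission is then recorded (485 nm excitation, 535 nm emission) and scaled to fluorescein.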

A short description of experiment [13]: qHTS assay to test for compound auto fluorescence at 590 nm (red) in HEK293 cell free culture (AID 720683). The method in brief:
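Red-channel autofluorescence of compounds in culture medium (DMEM, 10% FBS), no cells, measured at 540/590 nm. Rose Bengal sodium is the reference fluorophore for equivalence.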

The nature of experiment [14]: qHTS assay to test for compound auto fluorescence at 590 nm (red) in HepG2 cell free culture (AID 720684). The method in brief:
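No cells present: MEM + 10% FBS only. Compound pinned in, red label read (540/590 nm). Activity = fluorescence equivalent to Rose Bengal sodium.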

Experiment [15] is described as follows: qHTS assay to test for compound auto fluorescence at 460 nm (blue) in HepG2 cell free culture (AID 720685). The method in brief:
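Cell-free plates of MEM plus 10% FBS received 23 nL compound or DMSO vehicle; blue-channel (405/460 nm) intensity scored against triamterene as reference fluorophore.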

Experiment [16] is described as follows: qHTS assay to test for compound auto fluorescence at 535 nm (green) in HepG2 cell free culture (AID 720686).
A short description of experiment [17]: qHTS assay to test for compound auto fluorescence at 460 nm (blue) in HepG2 cells (AID 720687). In short, it runs like this:
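Blue-channel autofluorescence (Ex/Em 405/460 nm, triamterene-equivalent) was measured after 1 hr compound exposure at 37 C, 5% CO2. Cells were HepG2, plated overnight at 37 C in MEM plus 10% FBS.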

Experiment [18] has as its target Glucocorticoid receptor (Homo sapiens) (UniProt P04150). The experiment can be described thus: qHTS assay to identify small molecule antagonists of the glucocorticoid receptor (GR) signaling pathway (AID 720692; active = well fitted inhibition curve with a large enough effect in the signal ratio in the repeat runs, not every such curve was filed as active; the % refers to the signal ratio; note: potency is the fitted concentration of half-maximal effect). In short, it runs like this:
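Antagonism was scored as loss of dexamethasone-driven (5 nM final) reporter signal in HeLa cells bearing a glucocorticoid response element–beta-lactamase construct, after 18 h compound exposure at 37 C and 2 h FRET substrate loading.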

Experiment [19] in a line: qHTS assay for small molecule agonists of the p53 signaling pathway (AID 651631; calls by dose curve; note: nearly all actives have a fitted effect of over 15% in size; note: potency is the fitted concentration of half-maximal effect). The method in brief:
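Agonist mode screen using a stably integrated beta-lactamase gene under p53 response elements in HCT-116 cells. Compound exposure lasts 16 h at 37 °C; fluorescence intensity is measured following 2 h FRET substrate loading.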

The target in experiment [20] is Glucocorticoid receptor (Homo sapiens) (UniProt P04150). The experiment in a line: qHTS assay to identify small molecule agonists of the glucocorticoid receptor (GR) signaling pathway (AID 720691; active = well fitted activation curve with a large enough effect in the signal ratio in the repeat runs, not every such curve was filed as active; the % refers to the signal ratio). As to conditions: GR-bla HeLa, beta-lactamase reporter ratio, 18 h; activation: at 62.4 µM (top of the series). In short, it runs like this: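 Steps: seed GR-bla HeLa cells, incubate 4 h at 37 C/5% CO2; pin-transfer DMSO-dissolved compounds; incubate 18 h at 37 C; add LiveBLAzer B/G FRET substrate; after 2 h at room temperature, measure fluorescence.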
Sequence of Glucocorticoid receptor (Homo sapiens) (P04150 whole entry, looked up): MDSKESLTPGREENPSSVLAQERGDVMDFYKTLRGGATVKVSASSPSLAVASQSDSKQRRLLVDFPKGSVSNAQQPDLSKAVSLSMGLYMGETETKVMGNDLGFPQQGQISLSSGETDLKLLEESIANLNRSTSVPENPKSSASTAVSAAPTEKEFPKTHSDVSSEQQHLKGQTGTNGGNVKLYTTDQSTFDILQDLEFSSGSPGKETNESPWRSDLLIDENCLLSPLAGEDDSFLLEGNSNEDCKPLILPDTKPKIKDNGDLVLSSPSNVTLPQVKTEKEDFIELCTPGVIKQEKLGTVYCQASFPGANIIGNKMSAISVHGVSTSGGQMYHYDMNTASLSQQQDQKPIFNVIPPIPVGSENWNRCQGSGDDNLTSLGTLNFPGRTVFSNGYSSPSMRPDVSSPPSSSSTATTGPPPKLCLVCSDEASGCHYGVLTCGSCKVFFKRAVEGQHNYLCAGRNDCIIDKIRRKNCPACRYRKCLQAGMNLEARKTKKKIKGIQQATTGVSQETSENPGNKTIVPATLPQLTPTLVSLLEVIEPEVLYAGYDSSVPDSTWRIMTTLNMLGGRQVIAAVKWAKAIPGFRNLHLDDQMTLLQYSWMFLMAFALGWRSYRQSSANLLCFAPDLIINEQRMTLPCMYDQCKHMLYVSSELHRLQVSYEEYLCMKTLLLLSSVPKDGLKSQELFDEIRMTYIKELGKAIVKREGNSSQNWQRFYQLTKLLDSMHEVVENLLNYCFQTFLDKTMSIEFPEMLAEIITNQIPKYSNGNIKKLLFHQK

On to `Nc1cc(Cl)c([N+](=O)[O-])cc1O`, for which the Potency entry in experiment [1], in experiment [2], in experiment [4], in [6], in experiment [7] and in experiment [8] was “inactive” in each case. Further, the Potency entry in [9], in experiment [10], in [11], in experiment [12], in [13] and in experiment [14] was “inactive” each time. The Potency result in [15], in [16], in [17] and in experiment [18] was “inactive” throughout. Also, the Potency in experiment [3] is 68 µM (active); in [5], 19.2 µM (active).

Consider `CCCCCCCCCCCC(=O)N(CC)CC`, for which the Potency entry in experiment [19], in experiment [1], in experiment [2], in [3], in [4] and in [6] was “inactive” each time. Also, the Potency result in experiment [7], in [8], in experiment [9], in experiment [10], in experiment [11] and in experiment [12] was “inactive” throughout. The Potency result in experiment [13], in experiment [15], in experiment [16] and in [17] was “inactive” each time.

As for `Oc1c(Br)cc(Br)c2cccnc12`, the values for the Potency in experiment [19] and in experiment [2] were 5.96 µM (active) and 6.68 µM (active), respectively. The Potency result in experiment [1], in [3], in [4], in experiment [6], in experiment [7] and in experiment [9] was “inactive” throughout. The Potency result in experiment [10], in experiment [11], in experiment [12], in [13], in experiment [14] and in experiment [15] was “inactive” throughout. In addition, the Potency entry in experiment [16] and in [17] was “inactive” in each case.

With `CCC(=O)OCCc1ccccc1`, the Potency entry in [19], in [1], in [2], in [3], in experiment [4] and in experiment [6] was “inactive” throughout. For the same compound, the Potency entry in experiment [7], in [8], in experiment [9], in experiment [11], in [12] and in [13] was “inactive” in each case. For the same compound, the Potency result in experiment [14], in experiment [15], in experiment [16], in [17], in experiment [20] and in experiment [18] was “inactive” each time.

As for `Cc1ccc2ccc3cccc4ccc1c2c34`, the Potency entry in [1], in [2], in experiment [3], in experiment [4], in experiment [6] and in experiment [7] was “inactive” each time. Moreover, the Potency entry in experiment [8], in experiment [9], in experiment [10], in experiment [11], in experiment [12] and in experiment [13] was “inactive” in each case. For the same compound, the Potency entry in experiment [14], in experiment [15], in experiment [16], in [17] and in experiment [20] was “inactive” throughout. The Potency in [5] is 38.5 µM (active).

For the compound `COc1cc(C(=O)NS(=O)(=O)c2ccccc2C)ccc1Cc1cn(C)c2ccc(NC(=O)OC3CCCC3)cc12`, the Potency result in experiment [1], in experiment [3], in experiment [4], in [6], in experiment [7] and in experiment [8] was “inactive” in each case. The Potency entry in [9], in experiment [10], in [11], in experiment [12], in experiment [13] and in experiment [14] was “inactive” throughout. Also, the Potency entry in experiment [15], in experiment [16], in [17] and in experiment [20] was “inactive” throughout. In addition, the results for the Potency in experiment [2], in experiment [5] and in [18] were 5.96 µM (active), 9.44 µM (active) and 12 µM (active), respectively.

On to `O=C1OC(=O)c2cccc3cccc1c23`, for which the Potency entry in experiment [19], in [1], in experiment [2], in [3], in experiment [4] and in [6] was “inactive” in each case. Further, the Potency entry in experiment [8], in experiment [9], in experiment [10], in experiment [11], in [12] and in experiment [13] was “inactive” each time. Moreover, the Potency entry in experiment [14], in experiment [16] and in experiment [17] was “inactive” in each case.
